Test results as given in PubChem BioAssay AID761 (NMMLSC, 2007).
Screen size: about 190,000 compounds; about 400 (0.21%) were called active. Another 2% or so got no clear call; they are omitted.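 The calls were made as follows: active = percent activity GTP binding at least 20 points away from the 100% baseline, either down as inhibitor or up as activator; inconclusive = compound flagged as likely green fluorescent from well-wide comparison; inactive = the rest.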 Only a selection was taken, and actives are over-represented in it overall.

What follows are molecules tested against Cell division control protein 42 homolog (Homo sapiens) (UniProt P60953) (assay: wildtype Cdc42 fluorescent GTP binding changes, either direction – biochemical, multiplex bead flow cytometry, Bodipy-GTP, primary screen (AID 761;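 also: median bead fluorescence of bound Bodipy-FL-GTP at 100 nM; 0% = excess unlabeled GTP control and 100% = no compound control; below 100% means less GTP binding so inhibitor and above means activator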)). Settings: GST-Cdc42 beads, at 10 µM, actives lie on both sides.
Chain of Cell division control protein 42 homolog (Homo sapiens) (P60953 whole entry, looked up): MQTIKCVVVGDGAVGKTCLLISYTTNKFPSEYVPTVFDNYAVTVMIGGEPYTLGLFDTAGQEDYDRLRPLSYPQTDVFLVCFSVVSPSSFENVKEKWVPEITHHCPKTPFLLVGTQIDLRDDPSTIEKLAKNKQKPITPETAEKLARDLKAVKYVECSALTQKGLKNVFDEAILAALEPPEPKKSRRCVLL

Compound | percent activity (GTP binding)
COc1ccc(C)cc1NC(=O)CSc1nnc(CC(=O)Nc2ccccc2F)n1C | 101% (inactive)
CCOC(=O)c1nc(Nc2ccc(C(=O)OC)cc2)c2ccccc2n1 | 74% (active)
Cc1cc(N/N=C/c2ccccc2F)c2ccccc2n1 | 96% (inactive)
CC(=O)NC1C(OCc2ccccc2)OC(COC(C)=O)C(OC(C)=O)C1OC(C)=O (configuration not stated) | 104% (inactive)
COCCSc1nnc(NC(=O)c2cc(OC)c(OC)cc2[N+](=O)[O-])s1 | 102% (inactive)
COc1cccc(-n2nc(C(=O)N3CCN(Cc4ccccc4)CC3)c3ccccc3c2=O)c1 | 96% (inactive)
Fc1cccc(Cc2noc(CN3CCN(c4cnccn4)CC3)n2)c1 | 101% (inactive)
COCCN(CCOC)S(=O)(=O)c1ccc(C(=O)Nc2nc3c(s2)CCc2ccccc2-3)cc1 | 107% (inactive)
O=C(c1cccc([N+](=O)[O-])c1)N1CCN(C(=O)c2ccco2)CC1 | 94% (inactive)
NC(=O)COc1ccc(NC(=O)c2ccccc2-c2ccccc2)cc1 | 92% (inactive)
CC(C)NC(=S)NN=C1CCCCCCCCCCC1 | 93% (inactive)
CC(=O)c1ccc(NC(=O)CSC(=S)N2CCCC2)cc1 | 97% (inactive)
COc1ccc(CN(C)Cc2nc3cc(OC)c(OC)cc3c(=O)[nH]2)c(OC)c1 | 105% (inactive)
Cc1ccc(/C([O-])=C(/C(=S)NCc2ccco2)[n+]2ccccc2)cc1[N+](=O)[O-] | 95% (inactive)
Cc1ccccc1CC1(CO)CCCN(C(=O)c2cc(-c3ccccc3)no2)C1 (configuration not stated) | 98% (inactive)
Cc1nccc(-c2ccc(-n3c(C)ccc3C)cc2)n1 | 93% (inactive)
Cc1cc(NC(=O)CN2C(=O)NC(C)(CCc3ccccc3)C2=O)no1 (configuration not stated) | 96% (inactive)
CCOc1cc2[nH]c(=O)n(Cc3ccc(C(=O)NCCCN4CCCC4=O)cc3)c(=O)c2cc1OCC | 98% (inactive)
CCOC(=O)C(CC)/C(C)=N\NC(=O)c1cccc(C)c1 (configuration not stated) | 92% (inactive)
O=C(c1ccccc1Cl)N(Cc1ccccc1F)N1C(=O)CCCC1=O | 98% (inactive)
CCCSc1nc2[nH]ncc2c(=O)[nH]1 | 100% (inactive)
O=C(NCC(O)c1ccc([N+](=O)[O-])cc1)C1CCCCC1 (configuration not stated) | 97% (inactive)
CCN1CC(CN(C)Cc2nc(-c3ccc(Cl)cc3)no2)CC1=O (configuration not stated) | 101% (inactive)
Cc1ccc(S(=O)(=O)NC(C(=O)N2CCOCCOCCOCCOCC2)c2ccccc2)cc1 (configuration not stated) | 100% (inactive)
COc1ccccc1C(=O)CSc1cccc[n+]1[O-] | 94% (inactive)

Compound | percent activity (GTP binding)
O=C(c1ccc(OC2CCN(Cc3ccccn3)CC2)cc1)N1CCCCCC1 | 96% (inactive)
CCOC(=O)c1ccccc1NC(=S)N1CCC(C(N)=O)CC1 | 97% (inactive)
CCOC(=O)c1ccc(Nc2cc(C)nc3nc(C)nn23)cc1 | 99% (inactive)
CCOC(=O)c1ccc(NC2Nc3cc(C)nn3S2)cc1 (configuration not stated) | 95% (inactive)
CN(CCOc1ccccc1)Cc1nc2cc(Cl)ccc2c(=O)[nH]1 | 93% (inactive)
COc1ccc(C(=O)C2CCCN(C(=O)c3cc4nc(C)cc(C)n4n3)C2)cc1F (configuration not stated) | 99% (inactive)
Cc1ccc(Nc2c(F)c(F)c(F)c(F)c2C(=O)O)c(C)c1 | 134% [activator] (active)
CC(=O)Nc1ccc(S(=O)(=O)Nc2ccc(-c3ccc4nnc(C)n4n3)cc2)cc1 | 89% (inactive)
NS(=O)(=O)c1ccc(NC(=O)/C=C/c2ccccc2Cl)cc1 | 97% (inactive)
Cn1cnnc1Sc1ccc(S(C)(=O)=O)cc1[N+](=O)[O-] | 99% (inactive)
CCOC(=O)c1ccc(N/C(=N/S(=O)(=O)c2ccccc2)c2ccccc2)cc1 | 98% (inactive)
CCn1c(-c2cccnc2Cl)nc2cc(C)c(C)cc21 | 99% (inactive)
COc1ccc(CN2CCCC(CNC(=O)c3ccc(F)cc3)C2)cc1OC (configuration not stated) | 97% (inactive)
OCCC1CN(Cc2cccn2-c2nccs2)CCN1CCc1ccccc1 (configuration not stated) | 95% (inactive)
O=C(Nc1cccnc1)c1ccc(Cl)c([N+](=O)[O-])c1 | 96% (inactive)
CCOC(=O)C(NC(C)=O)C(=O)Nc1ccc(OC)cc1 (configuration not stated) | 93% (inactive)
O=C(Nc1ccc([N+](=O)[O-])cc1)C1CC12CCC2 (configuration not stated) | 96% (inactive)
Cc1cccc2cc(CN(Cc3ccc4c(c3)OCO4)Cc3nnnn3C3CCCC3)c(=O)[nH]c12 | 94% (inactive)
CC(=O)Nc1nc(N(C)C)nc(N(C)C)n1 | 97% (inactive)
Nc1ccc(OCC(O)C[n+]2ccc(CCS(=O)(=O)[O-])cc2)cc1 (configuration not stated) | 102% (inactive)
Cc1nnc(N/N=C/C2CC=CCC2)[nH]c1=O (configuration not stated) | 96% (inactive)
Cc1ccc(SC(CC(=O)c2ccc(C(C)(C)C)cc2)C(=O)O)cc1 (configuration not stated) | 77% (active)
O=C(NNc1cc(Cl)ccc1Cl)c1cccnc1Cl | 97% (inactive)
CCNC(=O)COc1cc(C)c(Br)c(C)c1 | 105% (inactive)
CCOc1ccc(N(CC(=O)NCCc2ccc(OC)cc2)S(C)(=O)=O)cc1 | 100% (inactive)

Compound | percent activity (GTP binding)
O=C(/C=C/c1ccc(Cl)cc1Cl)c1cccnc1 | 88% (inactive)
O=C(COC(=O)c1ccccc1)Nc1cccc(S(=O)(=O)N2CCOCC2)c1 | 96% (inactive)
CC(=O)Nc1ccccc1NC(=O)c1cc(C)cc(C)c1 | 98% (inactive)
O=C(COC(=O)CCc1ccc(S(=O)(=O)N2CCOCC2)cc1)Nc1cccc(Cl)c1 | 97% (inactive)
CN(c1ccccc1)c1ccc(/C=c2\s/c(=C(/C#N)C(=O)C(C)(C)C)n(Cc3ccco3)c2=O)cc1 | 143% [activator] (active)
O=C(O)Cc1sc(-c2ccccc2)nc1-c1cccs1 | 92% (inactive)
COc1ccc(-c2nc3cnccn3c2NC(C)(C)CC(C)(C)C)cc1O | 101% (inactive)
COc1cc(/C=C/C(=O)OCC(=O)N2CCOCC2)ccc1OCC#N | 97% (inactive)
Cc1ccc(C(=O)CS(C)(=O)=O)cc1 | 104% (inactive)
O=C(CC1Nc2ccccc2NC1=O)Nc1ccccc1NC(=O)CC1Nc2ccccc2NC1=O (configuration not stated) | 99% (inactive)
CC(=O)NCCc1nc2cc(NC(=O)c3ccccc3)ccc2n1C | 102% (inactive)
COc1ccc(C(C)=O)cc1CSc1nc2nc(C)cc(C)n2n1 | 96% (inactive)
O=C(CSc1ccccc1)Nc1ccc(C(=O)Nc2cccc(O)c2)cc1 | 77% (active)
O=C(CSc1nnnn1-c1ccc(O)cc1)N1N=C(c2ccc3ccccc3c2)CC1c1ccccc1 (configuration not stated) | 98% (inactive)
Cc1ccccc1CN1C[C@@H]2C[C@@H](c3ccc4nsnc4c3)N3CCC[C@@]23C1=O | 101% (inactive)
Cc1nc(S(=O)(=O)c2ccc(Br)cc2)nc2c1CCC2 | 94% (inactive)
Cc1cccc2cc(CN(Cc3cccs3)C(c3nnnn3C3CCCC3)C(C)C)c(=O)[nH]c12 (configuration not stated) | 72% (active)
COc1ccccc1N1CCN(C(=O)c2ccc(Cl)c(S(=O)(=O)N3CCCC3)c2)CC1 | 100% (inactive)
Cc1cccc(C(=O)OC(C)CN2CCN(C)CC2)c1 (configuration not stated) | 101% (inactive)
CC(C)(C)c1ccc(/C=C2\SC(=O)N=C2N)cc1 | 96% (inactive)
CC(C)C(O)C1CCN(Cc2nc(Cc3ccccc3Cl)no2)CC1 (configuration not stated) | 96% (inactive)
CCOC(=O)N1CCN(CC(=O)Nc2ccc(F)cc2)CC1 | 96% (inactive)
Cc1cc(N2CCN(C)CC2)nc2ccc(NC(=S)N3CCOCC3)cc12 | 96% (inactive)
C=CCC1(CC=C)CCCN1C(=O)CC1C(=O)NCCN1Cc1ccccc1OC (configuration not stated) | 99% (inactive)
CCCC(C)C(=O)NCc1ccncc1 (configuration not stated) | 98% (inactive)

Compound | percent activity (GTP binding)
COC(=O)c1cc(NC(=O)CN2CCN(C(C)=O)CC2)cc(C(=O)OC)c1 | 99% (inactive)
Cc1ccc2c(c1)C1CN(C)CCC1N2C(=S)Nc1ccc(Cl)cc1Cl (configuration not stated) | 97% (inactive)
COc1cc(/C=N/Nc2ccc(C)cc2)cc(Br)c1O | 100% (inactive)
O=C(Cc1ccc(F)cc1)N1CCN=C1SCc1cccc([N+](=O)[O-])c1 | 96% (inactive)
COc1ccc(C(=O)Nc2ccc(NC(=O)C(C)C)nc2)cc1 | 93% (inactive)
CCS(=O)(=O)C1=NSC2=NC(=O)/C(=C\c3cc(C)n(-c4cccc(OC)c4)c3C)C(=N)N21 | 93% (inactive)
Nc1[nH]c(=S)nc2nc(-c3ccccc3)c(-c3ccccc3)nc12 | 78% (active)
C=CCN(CC=C)S(=O)(=O)c1ccc(C(=O)Nc2sc3c(c2C(N)=O)CCCCC3)cc1 | 104% (inactive)
CCOC(=O)c1ccccc1NC(=O)CSc1nc2ccccc2c(=O)[nH]1 | 92% (inactive)
CC(=O)c1ccccc1NC(=O)CC1(CC(=O)O)CCCCC1 | 95% (inactive)
CCOC(=O)CSc1nc2c(sc(=S)n2CCc2ccccc2)c(=O)n1Cc1ccco1 | 99% (inactive)
CCCCn1c(=O)c(C(C)=O)c(O)c2ccccc21 | 96% (inactive)
COC(=O)C1=CN(Cc2ccc(OC)c(OC)c2)C=C(C(=O)OC)C1c1cccs1 | 99% (inactive)
O=C(CSc1ccccc1)Nc1ccc(NC(=O)c2ccco2)cc1 | 100% (inactive)
O=[N+]([O-])c1cccc(/C([O-])=C(/C(=S)Nc2ccccc2F)[n+]2ccccc2)c1 | 95% (inactive)
NS(=O)(=O)c1ccc(CCNC(=O)c2ccc(Cl)cc2[N+](=O)[O-])cc1 | 92% (inactive)
COc1cccc(NC(=O)CC2C(=O)NCCN2C(=S)Nc2ccc(F)cc2)c1 (configuration not stated) | 97% (inactive)
COc1ccc(NC(=O)c2c(SC)nsc2SC)cc1 | 105% (inactive)
CN(C)c1nnnn1-c1ccc(Cl)cc1 | 96% (inactive)
CC(=O)N1CCc2cc(Br)cc(S(=O)(=O)CCC(=O)Nc3c(C)n(C)n(-c4ccccc4)c3=O)c21 | 100% (inactive)
c1ccc(-n2nnnc2-c2cccnc2)cc1 | 95% (inactive)
CCn1c(COc2c(C)cccc2C)nnc1SCc1nc2ccccc2c(=O)[nH]1 | 94% (inactive)
